Measurements from PubChem BioAssay (Tox21).
A number with no mark means an inactive call. A call without a number means that no potency is given here. The source made the active and inactive calls. Unless noted, calls follow the shape of the dose curve; as a rule, active = well fitted activation curve with a large enough effect in the repeat runs; inconclusive = weak or mixed curves; inactive = flat fitted curve, though single readings scatter.

target: Gonadotropin-releasing hormone receptor (Homo sapiens) (UniProt P30968); experiment: Human gonadotropin-releasing hormone receptor (GnRHR) small molecule agonists, calcium flux assay in GnRHR-HEK293 cells (AID 1920063; calls by dose curve; also: nearly all actives have a fitted effect of over 35% in size); details: calcium flux fluorescence, agonist mode; series mostly up to 57.6 µM
Sequence (P30968 whole entry, looked up): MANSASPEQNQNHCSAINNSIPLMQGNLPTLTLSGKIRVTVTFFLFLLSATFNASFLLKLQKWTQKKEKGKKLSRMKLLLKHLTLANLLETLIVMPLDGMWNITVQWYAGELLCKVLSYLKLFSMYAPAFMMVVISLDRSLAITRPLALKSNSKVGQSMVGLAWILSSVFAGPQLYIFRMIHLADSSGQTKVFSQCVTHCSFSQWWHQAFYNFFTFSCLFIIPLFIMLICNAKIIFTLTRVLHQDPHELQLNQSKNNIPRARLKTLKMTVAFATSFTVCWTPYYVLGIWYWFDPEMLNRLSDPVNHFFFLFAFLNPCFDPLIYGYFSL
How it was run: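 GnRHR-HEK293, 1500 cells/well, 18 h 37 C/5% CO2; Ca dye 1 h 37 C; cpd pinned (DMSO), agonist mode; kinetic FL 480/540, 3 min, 1 s reads; 15 conc, n=3.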

Row | SMILES | Potency | activity change
1 | CCCOc1ccc(S(=O)(=O)N2CCN(CC)CC2)cc1-c1nc2c(CC)n(Cc3ccccn3)nc2c(=O)[nH]1 | inactive | 
2 | COc1cc(Cl)c(OC)cc1N | inactive | 
3 | Oc1ccccc1F | inactive | 
4 | NCCCN1CCOCC1 | inactive | 
5 | CC(C)OC(=O)c1ccccc1C(=O)OC(C)C | inactive | 
6 | CC1CC(OC(=O)C(O)c2ccccc2)CC(C)(C)N1C (stereo not given) | inactive | 
7 | C=CC(=C)CCCC(C)(C)OC(C)=O | inactive | 
8 | CC(=O)N[C@@H](CCC(=O)O)C(=O)O | inactive | 
9 | CC(=O)OCC(=O)[C@H]1CC[C@H]2[C@@H]3CCC4=CC(=O)CC[C@]4(C)[C@H]3CC[C@]12C | inactive | 
10 | CCOc1ccc2nc(S(N)(=O)=O)sc2c1 | inactive | 
11 | O=C(O)c1ccc2cc(C(=O)O)ccc2c1 | inactive | 
12 | OCCc1ccncc1 | inactive | 
13 | CN1C(CSCC(F)(F)F)Nc2cc(Cl)c(S(N)(=O)=O)cc2S1(=O)=O (stereo not given) | inactive | 
14 | O=c1cc(O)c(Cl)c[nH]1 | inactive | 
15 | N#CCCNCCC#N | inactive | 
16 | CN1CCC(=C2c3ccccc3CCc3cccnc32)CC1 | inactive | 
17 | CCO[C@H](Cc1ccc(OCCc2ccc(OS(C)(=O)=O)cc2)cc1)C(=O)O | inactive | 
18 | CC(CC=O)CCCC(C)(C)O (stereo not given) | inactive | 
19 | COc1ccc(/C=N/NC(=O)c2ccncc2)cc1OC | inactive | 
20 | C=CCOC(=O)COCCC(C)C | inactive | 

Row | SMILES | Potency | activity change
21 | CCOC(=O)CC(=O)c1ccccc1 | inactive | 
22 | CCOc1ccccc1OCCN[C@H](C)Cc1ccc(OC)c(S(N)(=O)=O)c1 | inactive | 
23 | CCCCCCC(C)Nc1ccc(Nc2ccccc2)cc1 (stereo not given) | inactive | 
24 | O=C(NS(=O)(=O)/C=C/c1cccs1)c1ccc(F)cc1Br | inactive | 
25 | CCCc1ccc(OC)cc1 | inactive | 
26 | CCCCCCC#CC(=O)OC | inactive | 
27 | Cc1ccc(-c2ncc(Cl)cc2-c2ccc(S(C)(=O)=O)cc2)cn1 | inactive | 
28 | COC=O |  | -1.66% [at 5.22 µM, hits give high values]
29 | CCCCCCCCCCO[C@@H]1O[C@H](CO)[C@@H](O)[C@H](O)[C@H]1O | inactive | 
30 | CCN1C=CN(C)C1C (stereo not given) | inactive | 
31 | CN(C)CCOCCO | inactive | 
32 | CCC1Nc2cc(Cl)c(S(N)(=O)=O)cc2S(=O)(=O)N1 (stereo not given) | inactive | 
33 | CCCCOC(=O)CCCCC(=O)OCCCC | inactive | 
34 | O=C1[C@@H]2[C@H]3CC[C@H](C3)[C@@H]2C(=O)N1CCCCN1CCN(c2ncccn2)CC1 | inactive | 
35 | O=C(O)CNC(=O)c1ccccc1 | inactive | 
36 | COC1CCC=CO1 (stereo not given) | inactive | 
37 | CCOCCn1c(N2CCCN(C)CC2)nc2ccccc21 | inactive | 
38 | COCc1nnc(-c2ccc[n+]([O-])c2)n1-c1c(Cl)c(Cl)cc2[nH]c(=O)c(=O)[nH]c12 | inactive | 
39 | CN(C(=O)CN(CCO)CC(=O)N(C)C(C)(C)Cc1ccccc1)C(C)(C)Cc1ccccc1 | inactive | 
40 | CN(C)c1ccc(C2(c3ccc(N(C)C)cc3)OC(=O)c3cc(N(C)C)ccc32)cc1 | inactive | 

target: KiSS-1 receptor (Homo sapiens) (UniProt Q969F8); experiment: Human kisspeptin (KISS1R) small molecule agonists, calcium flux assay in KISS1R-HEK293 cells (AID 1920064); details: KISS1R-HEK293, calcium flux fluorescence, agonist; series mostly up to 76.8 µM
Sequence (Q969F8 whole entry, looked up): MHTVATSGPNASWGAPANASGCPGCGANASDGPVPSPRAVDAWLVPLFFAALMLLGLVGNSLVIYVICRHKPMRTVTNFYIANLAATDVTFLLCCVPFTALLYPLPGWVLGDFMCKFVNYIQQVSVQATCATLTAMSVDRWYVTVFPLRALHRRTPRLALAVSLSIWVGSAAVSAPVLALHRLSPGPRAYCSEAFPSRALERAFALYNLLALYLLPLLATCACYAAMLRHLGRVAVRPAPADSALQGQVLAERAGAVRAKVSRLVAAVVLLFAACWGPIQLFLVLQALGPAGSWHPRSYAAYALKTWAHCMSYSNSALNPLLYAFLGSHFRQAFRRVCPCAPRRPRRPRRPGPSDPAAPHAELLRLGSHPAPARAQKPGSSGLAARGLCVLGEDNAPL
How it was run: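 Stable human KISS1R HEK293 line; 18 h plating, 37 C/5% CO2; calcium dye 1 h 37 C; compound pin transfer; kinetic fluorescence Ex/Em 480/540, 3 min.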

Row | SMILES | Potency | activation
41 | CCCOc1ccc(S(=O)(=O)N2CCN(CC)CC2)cc1-c1nc2c(CC)n(Cc3ccccn3)nc2c(=O)[nH]1 | inactive | 
42 | COc1cc(Cl)c(OC)cc1N | inactive | 
43 | Oc1ccccc1F | inactive | 
44 | NCCCN1CCOCC1 | inactive | 
45 | CC(C)OC(=O)c1ccccc1C(=O)OC(C)C | inactive | 
46 | CC1CC(OC(=O)C(O)c2ccccc2)CC(C)(C)N1C (stereo not given) | inactive | 
47 | C=CC(=C)CCCC(C)(C)OC(C)=O | inactive | 
48 | CC(=O)N[C@@H](CCC(=O)O)C(=O)O | inactive | 
49 | CC(=O)OCC(=O)[C@H]1CC[C@H]2[C@@H]3CCC4=CC(=O)CC[C@]4(C)[C@H]3CC[C@]12C | inactive | 
50 | CCOc1ccc2nc(S(N)(=O)=O)sc2c1 | inactive | 
51 | O=C(O)c1ccc2cc(C(=O)O)ccc2c1 | inactive | 
52 | OCCc1ccncc1 | inactive | 
53 | CN1C(CSCC(F)(F)F)Nc2cc(Cl)c(S(N)(=O)=O)cc2S1(=O)=O (stereo not given) | inactive | 
54 | O=c1cc(O)c(Cl)c[nH]1 | inactive | 
55 | N#CCCNCCC#N | inactive | 
56 | CN1CCC(=C2c3ccccc3CCc3cccnc32)CC1 | inactive | 
57 | CCO[C@H](Cc1ccc(OCCc2ccc(OS(C)(=O)=O)cc2)cc1)C(=O)O | inactive | 
58 | CC(CC=O)CCCC(C)(C)O (stereo not given) | inactive | 
59 | COc1ccc(/C=N/NC(=O)c2ccncc2)cc1OC | inactive | 
60 | C=CCOC(=O)COCCC(C)C | inactive | 

Row | SMILES | Potency | activation
61 | CCOC(=O)CC(=O)c1ccccc1 | inactive | 
62 | CCOc1ccccc1OCCN[C@H](C)Cc1ccc(OC)c(S(N)(=O)=O)c1 | inactive | 
63 | CCCCCCC(C)Nc1ccc(Nc2ccccc2)cc1 (stereo not given) | inactive | 
64 | O=C(NS(=O)(=O)/C=C/c1cccs1)c1ccc(F)cc1Br | inactive | 
65 | CCCc1ccc(OC)cc1 | inactive | 
66 | CCCCCCC#CC(=O)OC | inactive | 
67 | Cc1ccc(-c2ncc(Cl)cc2-c2ccc(S(C)(=O)=O)cc2)cn1 | inactive | 
68 | COC=O |  | -0.791% [at 6.97 µM]
69 | CCCCCCCCCCO[C@@H]1O[C@H](CO)[C@@H](O)[C@H](O)[C@H]1O | inactive | 
70 | CCN1C=CN(C)C1C (stereo not given) | inactive | 
71 | CN(C)CCOCCO | inactive | 
72 | CCC1Nc2cc(Cl)c(S(N)(=O)=O)cc2S(=O)(=O)N1 (stereo not given) | inactive | 
73 | CCCCOC(=O)CCCCC(=O)OCCCC | inactive | 
74 | O=C1[C@@H]2[C@H]3CC[C@H](C3)[C@@H]2C(=O)N1CCCCN1CCN(c2ncccn2)CC1 | inactive | 
75 | O=C(O)CNC(=O)c1ccccc1 | inactive | 
76 | COC1CCC=CO1 (stereo not given) | inactive | 
77 | CCOCCn1c(N2CCCN(C)CC2)nc2ccccc21 | inactive | 
78 | COCc1nnc(-c2ccc[n+]([O-])c2)n1-c1c(Cl)c(Cl)cc2[nH]c(=O)c(=O)[nH]c12 | inactive | 
79 | CN(C(=O)CN(CCO)CC(=O)N(C)C(C)(C)Cc1ccccc1)C(C)(C)Cc1ccccc1 | inactive | 
80 | CN(C)c1ccc(C2(c3ccc(N(C)C)cc3)OC(=O)c3cc(N(C)C)ccc32)cc1 | inactive | 
